The text below walks through data of PubChem BioAssay (EPA / NIEHS).

The test system of experiment [1] is zebrafish Estrogen Receptor (ER2a), gene 317734. Kind of experiment: ATG_zfER2a_XSP2: Attagene TRANS-FACTORIAL Multi-Species (XSP2) HepG2 Assay for zebrafish Estrogen Receptor (ER2a) (AID 2283818).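 Note: hits raise reporter mRNA so AC50 reflects activation of zebrafish ER2a.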 Summed up: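 Multiplexed trans-reporter readout: RT-PCR then capillary electrophoresis of reporter transcripts after 24 h compound treatment. Human HepG2 carries transfected zebrafish ER2a-Gal4 chimera; 3 nM 6-alpha-fluorotestosterone plus 1.5 nM norgestrel present. Induction scored against DMSO.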

Experiment [2] relates to frog Estrogen Receptor (ER), gene 398734. Kind of experiment: ATG_frER1_XSP2: Attagene TRANS-FACTORIAL Multi-Species (XSP2) HepG2 Assay for frog Estrogen Receptor (ER) (AID 2283821).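 Note: hits raise reporter mRNA above DMSO baseline so potency means agonist or activator.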 Summed up: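 Gain-of-signal mRNA reporter assay, HepG2 human liver cells, 24 h dosing; transcripts read by fluorescent RT-PCR fragment analysis, DMSO as negative control.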
The test system of experiment [3] is zebrafish Estrogen Receptor (ER2b), gene 317733. The experiment is described as follows: ATG_zfER2b_XSP2: Attagene TRANS-FACTORIAL Multi-Species (XSP2) HepG2 Assay for zebrafish Estrogen Receptor (ER2b) (AID 2283823).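 Note: fitted upward as reporter gain over DMSO so potency reflects activation.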 Summed up: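 In this multiplexed trans-activation format, HepG2 cells expressing exogenous NR-Gal4 fusions drive GAL4-UAS reporters. Exposure lasts 24 h, and reporter mRNA induction is read by RT-PCR with capillary electrophoresis detection.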

The subject of experiment [4] is frog Estrogen Receptor (ER2), gene 100174814. Kind of experiment: ATG_frER2_XSP2: Attagene TRANS-FACTORIAL Multi-Species (XSP2) HepG2 Assay for frog Estrogen Receptor (ER2) (AID 2283828). The method, boiled down: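 Induction of reporter mRNA, baseline set by DMSO, is the endpoint. The panel was run in transfected HepG2 cells over 24 h, with 3 nM 6-alpha-fluorotestosterone and 1.5 nM norgestrel present to stimulate androgen receptor.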

The target of experiment [5] is Peroxisome proliferator-activated receptor gamma (Homo sapiens) (UniProt P37231). Kind of experiment: ATG_hPPARg_XSP2: Attagene TRANS-FACTORIAL Multi-Species (XSP2) HepG2 Assay for human Peroxisome Proliferator-activated Receptor gamma (PPARg) (AID 2283829).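 Note: actives raise reporter mRNA above DMSO so AC50 reflects PPARg activation.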 Summed up:
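Multiplexed transactivation in transfected HepG2 liver cells. Gal4-chimeric receptor activity reported as induced reporter transcript after 24 h.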

In experiment [6] the target is Nuclear receptor subfamily 1 group I member 2 (Mus musculus) (UniProt O54915). The experiment is described as follows: ATG_mPXR_XSP2: Attagene TRANS-FACTORIAL Multi-Species (XSP1) HepG2 Assay for mouse Pregnane X Receptor (PXR) (AID 2283831). Summed up: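 Human liver HepG2 cells expressing exogenous receptor-GAL4 chimeras were exposed to test chemicals for 24 h. Induction of reporter mRNA was scored as gain of fluorescence signal over DMSO controls.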

In experiment [7] the test system is zebrafish Peroxisome Proliferator-activated Receptor gamma (PPARg), gene 557037. Kind of experiment: ATG_zfPPARg_XSP2: Attagene TRANS-FACTORIAL Multi-Species (XSP2) HepG2 Assay for zebrafish Peroxisome Proliferator-activated Receptor gamma (PPARg) (AID 2283833).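 Note: reporter mRNA from a zebrafish PPARg GAL4 chimera measured by RT-PCR and capillary electrophoresis; actives increase reporter signal over DMSO so AC50 reflects activation.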 The method, boiled down:
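Cell-based transactivation of a chimeric zebrafish PPARg-GAL4 receptor was assessed in transiently transfected HepG2 cells after 24 h of treatment. Reporter mRNA induction, detected fluorescently after RT-PCR, was analysed in the positive direction against DMSO.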

In experiment [8] the test system is turtle Thyroid Hormone Receptor, alpha (TRa), gene 101949057. Kind of experiment: ATG_trTRa_XSP2: Attagene TRANS-FACTORIAL Multi-Species (XSP1) HepG2 Assay for turtle Thyroid Hormone Receptor, alpha (TRa) (AID 2283834).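 Note: hits raise reporter mRNA over the DMSO baseline so AC50 marks activators.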 The method, boiled down: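 Gain-of-signal reporter transcription measured in transiently transfected HepG2 at 24 h post-dose. Fluorescent RT-PCR products were resolved by capillary electrophoresis and compared with DMSO vehicle.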

Experiment [9] is described as follows: ATG_M_61_XSP2: Attagene TRANS-FACTORIAL Multi-Species (XSP2) HepG2 Assay for M61 Transcription Factor (Internal Marker) (AID 2283835; active = hit-call score of the fitted dose curve at least 0.9, where 1 is the maximum; inactive = score below 0.9;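 note: active means a rise in signal above the DMSO baseline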). The method, boiled down: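 Signal was mRNA induction detected as fluorescence after RT-PCR and capillary electrophoresis, analysed in the gain direction with DMSO as baseline. HepG2 cells transiently carrying reporter constructs received chemicals for 24 h.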

Experiment [10] concerns the target zebrafish Thyroid Hormone Receptor beta (TRb), thrb (gene 30607) (UniProt Q9PVE4). Kind of experiment: ATG_zfTRb_XSP2: Attagene TRANS-FACTORIAL Multi-Species (XSP1) HepG2 Assay for zebrafish Thyroid Hormone Receptor beta (TRb) (AID 2283836). The method, boiled down:
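Transfect HepG2 with multiple reporter transcription units, dose chemical, incubate 24 h. Isolate RNA, reverse-transcribe, amplify and fluorescently label reporter sequences, digest with HpaI, then resolve by capillary electrophoresis. Positive direction fitted against DMSO.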

Experiment [11] in a line: ATG_XTT_Cytotoxicity_XSP2: Cytotoxicity Assessment in the Attagene TRANS-FACTORIAL Multi-Species (XSP2) HepG2 Assay (AID 2283837). Summed up:
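XTT-based cell number read-out in human HepG2 liver cells carrying transfected reporter units, measured 24 h after chemical dosing. Activity is signal loss versus DMSO baseline.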

Experiment [12] has as its target human Thyroid hormone Receptor alpha (TRa), THRA (gene 7067) (UniProt P10827). The experiment is described as follows: ATG_hTRa_XSP2: Attagene TRANS-FACTORIAL Multi-Species (XSP2) HepG2 Assay for human Thyroid hormone Receptor alpha (TRa) (AID 2283838). The method, boiled down: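 Reporter transcripts were read by RT-PCR with fluorescent primer extension, HpaI digestion and capillary electrophoresis. These came from HepG2 cells carrying multiplexed TRa-Gal4 TRANS constructs, harvested 24 hours after dosing. The medium also held 6-alpha-fluorotestosterone (3 nM) and norgestrel (1.5 nM), and increases were fitted against DMSO.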

Experiment [13] addresses frog Thyroid hormone Receptor alpha (TRa), thra-a (gene 397942) (UniProt P15204). The experiment is described as follows: ATG_frTRa_XSP2: Attagene TRANS-FACTORIAL Multi-Species (XSP2) HepG2 Assay for frog Thyroid hormone Receptor alpha (TRa) (AID 2283839). Summed up:
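Frog thyroid receptor alpha was tested as an exogenous NR-Gal4 fusion in transiently transfected HepG2 cells. After 24 h chemical treatment, reporter mRNA induction was quantified by RT-PCR and capillary electrophoresis, with gain-of-signal analysed relative to DMSO.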

The target of experiment [14] is human Thyroid hormone Receptor beta (TRb), THRB (gene 7068) (UniProt P10828). The experiment is described as follows: ATG_hTRb_XSP2: Attagene TRANS-FACTORIAL Multi-Species (XSP2) HepG2 Assay for human Thyroid hormone Receptor beta (TRb) (AID 2283840).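 Note: actives raise reporter mRNA so potency reflects agonist-like gain of signal.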 The method, boiled down: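 In this cell-based multiplex, HepG2 liver cells carrying transfected GAL4-UAS reporter constructs are exposed to chemical for 24 hours, then reporter transcripts are measured by RT-PCR with capillary electrophoresis, scored as gain of signal against DMSO.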

Experiment [15] deals with human Vascular Endothelial Growth Factor Receptor 1 (VEGFR1), FLT1 (gene 2321) (UniProt P17948). The experiment is described as follows: NVS_ENZ_hVEGFR1: NovaScreen (NVS) Enzymatic Assay for human Vascular Endothelial Growth Factor Receptor 1 (VEGFR1) (AID 2283226). Summed up:
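Kinase activity of recombinant human VEGFR1 was read by fluorescence after electrophoretic separation of product from substrate, 1 h post-dosing; initial duplicate single-point testing at 25 uM, followed by concentration-series follow-up, with DMSO as baseline.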

Experiment [16] has as its target guinea pig Leukotriene D4 Receptor (LTD4), CYSLTR1 (gene 100135514) (UniProt Q2NNR5). Kind of experiment: NVS_GPCR_gLTD4: NovaScreen (NVS) G Protein-Coupled Receptor Assay for guinea pig Leukotriene D4 Receptor (LTD4) (AID 2283248). Summed up: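 Guinea pig lung membrane preparation; bound radioligand measured by filter scintillation after 1 h, loss of signal versus DMSO marking displacement. Compounds tested at 25 uM in duplicate, hits retested to max 50 uM.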

Experiment [17] addresses Estrogen receptor (Homo sapiens) (UniProt P03372). The experiment is described as follows: CCTE_Deisenroth_AIME_384WELL_LUC_Active: CCTE's 384-well Estrogen Receptor Transactivation Assay with AIME metabolic competence (ERTA luciferase; metabolism positive), Deisenroth Lab (AID 2284030). The method, boiled down: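 In this metabolism-positive format, a 2-hour exposure to alginate-immobilized rat S9 precedes a 24 hour luciferase transactivation readout in VM7Luc4E2 cells. Dosing spans 10 concentrations from 0.002 to 200 uM.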

The target is the same in experiment [18]. Kind of experiment: CCTE_Deisenroth_AIME_384WELL_LUC_Inactive: CCTE's 384-well Estrogen Receptor Transactivation Assay without AIME metabolic competence (ERTA luciferase; metabolism negative), Deisenroth Lab (AID 2284038).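 Note: VM7Luc4E2 breast cells given medium preincubated 2 h with S9-free microspheres; hits raise estrogen receptor luciferase signal so potencies reflect agonists.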 Summed up:
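VM7Luc4E2 ER transactivation, luciferase bioluminescence after 24 h, using medium pre-incubated 2 h with S9-free alginate microspheres. Concentrations 0.002–200 uM; gain of signal fitted relative to 17beta-estradiol.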

The target is the same in experiment [19]. The experiment is described as follows: CCTE_Deisenroth_AIME_384WELL_LUC_Shift: CCTE's 384-well Estrogen Receptor Transactivation Assay with AIME metabolic competence data shift (ERTA luciferase; difference in metabolism positive and negative), Deisenroth Lab (AID 2284041; active = hit-call score of the fitted dose curve at least 0.9, where 1 is the maximum; inactive = score below 0.9;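 note: shift is response with S9 minus without S9 so positive means metabolism raised ER signal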). The method, boiled down:
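Here, parent compounds undergo 2 h phase I metabolism by PB/BNF-induced rat S9 before 24 h transactivation in VM7Luc4E2 cells; the curve models S9-positive minus S9-negative response over a 10-point series.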

The target in experiment [20] is human CYP2C9, CYP2C9 (gene 1559) (UniProt P11712). The experiment is described as follows: NVS_ADME_hCYP2C9: NovaScreen (NVS) CYP450-related Enzyme Activity (ADME) Assay for human CYP2C9 (AID 2283108). Summed up:
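Cell-free assay of recombinant human CYP2C9 produced in Sf9 cells, with enzyme activity read by fluorescence intensity 0.75 h after compound addition. Loss of signal versus an acetonitrile negative control indicates inhibition. Primary screen used 10 uM in duplicate; actives were retested in concentration series.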

Several values for one entry are separate records, joined by “and”; a condition that tells them apart may be missing. Identical values can stand only once. Records with an inconclusive call do not appear. Activity calls are given as the source filed them. Rule for the calls, unless noted: active = hit-call score of the fitted dose curve at least 0.9, where 1 is the maximum; inconclusive = response in the unintended direction; inactive = score below 0.9.

Chain of Estrogen receptor (Homo sapiens) (P03372 whole entry, looked up): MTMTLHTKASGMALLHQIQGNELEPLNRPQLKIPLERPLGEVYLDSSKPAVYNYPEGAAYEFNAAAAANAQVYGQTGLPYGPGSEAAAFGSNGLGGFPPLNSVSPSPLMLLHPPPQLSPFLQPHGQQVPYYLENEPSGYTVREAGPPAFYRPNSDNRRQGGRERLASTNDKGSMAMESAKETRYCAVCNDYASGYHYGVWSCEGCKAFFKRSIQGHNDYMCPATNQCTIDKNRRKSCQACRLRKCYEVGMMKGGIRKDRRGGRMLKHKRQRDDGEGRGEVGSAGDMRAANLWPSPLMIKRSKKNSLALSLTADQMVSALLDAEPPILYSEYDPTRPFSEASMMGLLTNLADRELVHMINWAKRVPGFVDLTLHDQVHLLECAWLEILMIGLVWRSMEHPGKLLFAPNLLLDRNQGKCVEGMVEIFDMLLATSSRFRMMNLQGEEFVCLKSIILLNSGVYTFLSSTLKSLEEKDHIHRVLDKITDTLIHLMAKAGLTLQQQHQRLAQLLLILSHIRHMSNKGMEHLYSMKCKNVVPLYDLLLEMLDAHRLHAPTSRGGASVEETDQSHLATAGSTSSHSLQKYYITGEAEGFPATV
Chain of human Thyroid hormone Receptor alpha (TRa), THRA (gene 7067) (P10827 whole entry, looked up, the tested form may be a part): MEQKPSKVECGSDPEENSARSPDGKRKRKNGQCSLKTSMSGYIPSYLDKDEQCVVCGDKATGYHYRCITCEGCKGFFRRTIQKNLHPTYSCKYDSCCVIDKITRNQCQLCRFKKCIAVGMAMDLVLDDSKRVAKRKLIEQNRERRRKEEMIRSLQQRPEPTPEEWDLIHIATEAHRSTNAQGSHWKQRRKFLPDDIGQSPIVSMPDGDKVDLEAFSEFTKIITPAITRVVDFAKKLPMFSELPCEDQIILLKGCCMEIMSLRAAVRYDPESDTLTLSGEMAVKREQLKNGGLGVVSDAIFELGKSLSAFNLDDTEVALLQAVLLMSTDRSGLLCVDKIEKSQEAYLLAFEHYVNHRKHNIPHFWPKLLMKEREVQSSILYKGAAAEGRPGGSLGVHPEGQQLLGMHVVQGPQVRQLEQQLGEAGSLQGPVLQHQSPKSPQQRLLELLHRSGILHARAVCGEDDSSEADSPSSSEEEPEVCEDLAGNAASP
Chain of human Thyroid hormone Receptor beta (TRb), THRB (gene 7068) (P10828 whole entry, looked up, the tested form may be a part): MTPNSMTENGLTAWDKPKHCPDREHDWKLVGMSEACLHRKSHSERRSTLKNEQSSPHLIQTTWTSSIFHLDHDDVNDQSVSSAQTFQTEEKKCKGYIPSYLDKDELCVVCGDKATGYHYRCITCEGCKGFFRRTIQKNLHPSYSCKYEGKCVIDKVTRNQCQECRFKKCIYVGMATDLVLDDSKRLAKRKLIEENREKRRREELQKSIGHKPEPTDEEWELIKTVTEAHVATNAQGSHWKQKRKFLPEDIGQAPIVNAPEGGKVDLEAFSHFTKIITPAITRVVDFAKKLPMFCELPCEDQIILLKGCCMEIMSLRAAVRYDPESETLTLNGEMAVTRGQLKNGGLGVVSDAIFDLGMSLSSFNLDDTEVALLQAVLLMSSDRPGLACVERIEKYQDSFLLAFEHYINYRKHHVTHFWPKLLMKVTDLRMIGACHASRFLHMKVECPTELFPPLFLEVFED
Chain of Nuclear receptor subfamily 1 group I member 2 (Mus musculus) (O54915 whole entry, looked up, the tested form may be a part): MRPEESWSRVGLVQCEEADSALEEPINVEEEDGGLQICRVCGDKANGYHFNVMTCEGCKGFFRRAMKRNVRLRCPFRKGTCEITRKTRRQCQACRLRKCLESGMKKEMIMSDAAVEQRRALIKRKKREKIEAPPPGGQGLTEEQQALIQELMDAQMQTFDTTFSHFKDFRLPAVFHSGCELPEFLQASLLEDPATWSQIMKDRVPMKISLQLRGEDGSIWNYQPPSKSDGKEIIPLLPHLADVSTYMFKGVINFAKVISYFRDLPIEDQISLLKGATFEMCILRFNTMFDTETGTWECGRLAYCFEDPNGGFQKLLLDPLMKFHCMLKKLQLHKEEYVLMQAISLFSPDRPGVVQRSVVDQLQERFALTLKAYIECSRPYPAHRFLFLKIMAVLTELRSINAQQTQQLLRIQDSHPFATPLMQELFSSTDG
Chain of Peroxisome proliferator-activated receptor gamma (Homo sapiens) (P37231 whole entry, looked up, the tested form may be a part): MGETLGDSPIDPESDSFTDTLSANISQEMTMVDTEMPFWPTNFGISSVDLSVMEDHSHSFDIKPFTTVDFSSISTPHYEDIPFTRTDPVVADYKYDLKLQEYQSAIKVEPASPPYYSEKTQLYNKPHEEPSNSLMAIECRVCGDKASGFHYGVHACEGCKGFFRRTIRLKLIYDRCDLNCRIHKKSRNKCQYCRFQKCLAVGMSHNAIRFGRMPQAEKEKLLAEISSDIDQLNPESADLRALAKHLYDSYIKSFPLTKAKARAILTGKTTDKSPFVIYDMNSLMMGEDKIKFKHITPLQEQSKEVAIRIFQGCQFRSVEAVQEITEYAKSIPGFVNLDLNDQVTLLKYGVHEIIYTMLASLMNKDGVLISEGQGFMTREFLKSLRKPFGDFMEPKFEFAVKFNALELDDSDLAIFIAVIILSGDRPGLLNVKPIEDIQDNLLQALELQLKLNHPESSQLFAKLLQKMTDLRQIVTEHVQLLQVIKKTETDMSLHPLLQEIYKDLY
Chain of human CYP2C9, CYP2C9 (gene 1559) (P11712 whole entry, looked up): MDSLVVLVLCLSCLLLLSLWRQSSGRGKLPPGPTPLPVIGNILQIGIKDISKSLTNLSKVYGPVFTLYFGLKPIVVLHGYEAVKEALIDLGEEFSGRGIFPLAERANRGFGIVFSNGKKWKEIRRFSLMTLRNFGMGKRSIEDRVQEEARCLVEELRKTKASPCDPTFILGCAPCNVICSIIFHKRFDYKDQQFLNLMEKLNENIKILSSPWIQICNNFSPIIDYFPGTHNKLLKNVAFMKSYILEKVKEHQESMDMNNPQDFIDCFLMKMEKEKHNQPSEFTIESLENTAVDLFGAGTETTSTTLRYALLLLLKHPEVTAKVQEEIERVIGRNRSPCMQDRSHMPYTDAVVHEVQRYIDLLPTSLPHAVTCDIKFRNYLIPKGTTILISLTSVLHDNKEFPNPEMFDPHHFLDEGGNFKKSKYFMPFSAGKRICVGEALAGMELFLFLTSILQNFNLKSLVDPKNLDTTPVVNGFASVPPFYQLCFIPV
Chain of zebrafish Thyroid Hormone Receptor beta (TRb), thrb (gene 30607) (Q9PVE4 whole entry, looked up): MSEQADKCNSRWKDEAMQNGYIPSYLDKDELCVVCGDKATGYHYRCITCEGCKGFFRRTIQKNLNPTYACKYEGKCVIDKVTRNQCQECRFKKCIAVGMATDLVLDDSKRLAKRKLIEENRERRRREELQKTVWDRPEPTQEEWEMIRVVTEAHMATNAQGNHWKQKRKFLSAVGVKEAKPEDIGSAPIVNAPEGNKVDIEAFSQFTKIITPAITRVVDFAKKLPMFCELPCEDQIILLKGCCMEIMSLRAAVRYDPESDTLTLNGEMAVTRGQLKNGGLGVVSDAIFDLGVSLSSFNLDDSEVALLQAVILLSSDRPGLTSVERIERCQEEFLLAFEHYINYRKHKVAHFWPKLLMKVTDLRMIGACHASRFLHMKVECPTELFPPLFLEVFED
Chain of human Vascular Endothelial Growth Factor Receptor 1 (VEGFR1), FLT1 (gene 2321) (P17948 whole entry, looked up): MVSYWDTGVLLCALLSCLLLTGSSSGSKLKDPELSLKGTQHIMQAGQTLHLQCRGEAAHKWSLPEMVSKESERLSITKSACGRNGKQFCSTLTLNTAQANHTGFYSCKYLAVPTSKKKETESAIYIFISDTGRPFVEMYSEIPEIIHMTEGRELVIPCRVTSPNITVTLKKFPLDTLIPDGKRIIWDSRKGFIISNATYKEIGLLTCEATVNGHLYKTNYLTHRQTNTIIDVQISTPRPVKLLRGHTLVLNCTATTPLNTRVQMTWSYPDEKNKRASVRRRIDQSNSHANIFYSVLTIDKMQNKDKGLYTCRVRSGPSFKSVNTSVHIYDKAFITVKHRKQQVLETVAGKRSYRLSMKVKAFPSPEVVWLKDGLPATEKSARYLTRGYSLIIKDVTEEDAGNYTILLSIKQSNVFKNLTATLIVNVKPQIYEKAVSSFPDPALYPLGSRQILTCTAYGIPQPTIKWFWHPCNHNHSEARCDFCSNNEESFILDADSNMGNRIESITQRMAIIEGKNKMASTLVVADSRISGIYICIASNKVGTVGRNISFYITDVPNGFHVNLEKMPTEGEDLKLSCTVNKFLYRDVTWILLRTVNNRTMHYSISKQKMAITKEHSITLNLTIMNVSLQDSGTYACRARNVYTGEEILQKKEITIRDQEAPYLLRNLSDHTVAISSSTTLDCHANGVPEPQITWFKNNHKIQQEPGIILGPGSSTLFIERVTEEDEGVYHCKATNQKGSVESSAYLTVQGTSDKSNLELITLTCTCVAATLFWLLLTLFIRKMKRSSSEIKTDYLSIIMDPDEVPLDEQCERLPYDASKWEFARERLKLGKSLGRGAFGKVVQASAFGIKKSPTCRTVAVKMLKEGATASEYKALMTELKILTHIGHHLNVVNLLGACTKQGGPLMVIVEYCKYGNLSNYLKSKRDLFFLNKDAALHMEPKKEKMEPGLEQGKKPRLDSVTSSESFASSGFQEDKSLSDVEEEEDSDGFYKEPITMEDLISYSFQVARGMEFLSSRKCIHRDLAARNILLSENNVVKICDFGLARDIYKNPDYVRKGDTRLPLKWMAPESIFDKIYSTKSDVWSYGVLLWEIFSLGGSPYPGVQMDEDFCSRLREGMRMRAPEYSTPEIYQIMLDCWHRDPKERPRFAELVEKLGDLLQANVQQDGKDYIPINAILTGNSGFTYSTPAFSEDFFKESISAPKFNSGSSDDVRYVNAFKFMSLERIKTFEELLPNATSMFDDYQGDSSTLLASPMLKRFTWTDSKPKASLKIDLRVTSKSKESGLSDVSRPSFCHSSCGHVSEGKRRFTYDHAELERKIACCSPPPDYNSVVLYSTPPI

Broadly, the AC50 is the concentration giving half of the maximal activity seen. Regarding `Cc1cc(O)cc(C)c1Cl`, the AC50 in [1] is 100 µM (active) and 23.8 µM (active); in [2], 66.8 µM (active) and 26.3 µM (active); in experiment [3], 68.1 µM (active) and 34.5 µM (active); in [4], 29.3 µM (active) and 19.5 µM (active); in experiment [5], 48.2 µM (active) and 63.3 µM (active). The compound was called inactive in experiment [6], in experiment [7], in [8], in experiment [9], in experiment [10] and in experiment [11]. For the same compound, the compound was called inactive in experiment [12], in experiment [13] and in experiment [14].
As for `CC(=O)CCc1ccccc1`, in experiment [15], the compound was called inactive.
Take `CCCCCCCCCCCCCCCCCC[N+](C)(C)C`: the call in [16] was inactive.
As for `CCCCCCC1CCC(=O)O1` (stereo not given), the values for the AC50 in experiment [17], in [18] and in experiment [19] were 0.244 nM (active), 1.29 nM (active) and 0.196 nM (active), respectively.
Regarding `Sc1nc2ccccc2s1`, in [20], the AC50 is 1900 nM (active).
